Measurements: the supplement of paper PMC10849652
Of roughly 7,900 targets only a part is listed; those with a hit were picked by preference. About 0.6% of all pairs of compound and target were hits. Values without a mark were called inactive.

Key:
Assay in all cases: log2 fold change, soluble protein after heating vs DMSO (PISA); higher = thermal stabilisation; K562 cells, 10 uM, 30 min; active = over 0.2 and 3.5 SD of the protein, either way, in both replicates (recomputed)
[1] = compound: C#Cc1cccc(Nc2ncnc3cc(OCCOC)c(OCCOC)cc23)c1 [erlotinib]
In short: (§1)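 Aliquots of K562 cells (2×10^6 cells/mL) treated with 10 μM compound for 30 min were heated for 3 min over 48°C-58°C. After pooling and extraction in PBS with 0.5% NP-40 at 4°C, soluble protein from a 21,000xg, 90 min spin was quantified by TMTpro 16plex LC-MS/MS with channel sums equalised. Thermal stability is expressed against control samples, from duplicates, as a log2 fold change.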

[2] = compound: C/C(=N\NC(=O)C1=CC(=CC=C1)S(=O)(=O)N2CCOCC2)/C3=C(C=CC(=C3)Cl)O
In short: as §1

[3] = compound: C1=CC(=C(C=C1Cl)C2=NC3=NC=CN=C3C(=N2)NC4=CC=NC=C4)F
In short: as §1

[4] = compound: C1=CC(=CC=C1C2=NC3=C(N2)C=C(C=C3)C(=O)N)OC4=CC=C(C=C4)Cl
In short: as §1

[5] = compound: C1=CC2=C(C=CC(=C2)/C=C\3/C(=O)NC(=NCC4=CC=CS4)S3)N=C1
In short: as §1

[6] = compound: C1=CC2=NC=CN=C2C=C1/C=C/3\C(=O)NC(=O)S3
In short: as §1

[7] = compound: C1=CC=C(C=C1)C2=NC(=C(N2)C3=CC=NC=C3)C4=CC(=C(C=C4)Cl)O
In short: as §1

[8] = compound: C1=CC=C2C(=C1)C3=NNC4=CC=CC(=C43)C2=O
In short: as §1

[9] = compound: C1CCN(C1)C(=O)NC2=CC=CC(=C2)NC3=NC=C(C(=N3)NCCC4=CN=CN4)Br
In short: as §1

[10] = compound: C1CN(CCC1(CC2=CC=C(C=C2)Cl)N)C3=NC=NC4=C3C=CN4
In short: as §1

[11] = compound: C1COCCN1CCN2C3=CC=CC=C3N=C2NC(=O)C4=CC(=CC=C4)[N+](=O)[O-] [IRAK-1-4 Inhibitor I]
In short: as §1

[12] = compound: C=CC(=O)N1CCC[C@@H](n2nc(-c3ccc(Oc4ccccc4)cc3)c3c(N)ncnc32)C1 [ibrutinib]
In short: as §1

[13] = compound: CC(=O)c1cnc2ccc(-c3cc(Cl)c(O)c(Cl)c3)nc2c1N[C@H]1CC[C@H](CN(C)C)CC1
In short: as §1

[14] = compound: CC(C)(C)Cn1c(N)nc2ccc(-c3[nH]c(C(C)(C)C)nc3-c3ccc(F)cc3)nc21 [ralimetinib]
In short: as §1

[15] = compound: CC(C)(O)CC(=O)NCCn1ccc2ncnc(Nc3ccc(Oc4cccc(C(F)(F)F)c4)c(Cl)c3)c21
In short: as §1

[16] = compound: CC(C)C1=C2N=C(C=C(N2N=C1)NCC3=CC=CC=C3)NCCCCCCN
In short: as §1

[17] = compound: CC(C)C[C@@H](C=O)NC(=O)[C@H](CC(C)C)NC(=O)[C@H](CC(C)C)NC(=O)OCc1ccccc1
In short: as §1

[18] = compound: CC(C)N(C[C@H]1O[C@@H](n2cnc3c(N)ncnc32)[C@H](O)[C@@H]1O)[C@H]1C[C@@H](CCc2nc3cc(C(C)(C)C)ccc3[nH]2)C1 [pinometostat]
In short: as §1

[19] = compound: CC1=C(C(CC(=O)N1)C2=CC=C(C=C2)C(F)(F)F)C(=O)NC3=C(C=C4C(=C3)C=NN4)F
In short: as §1

[20] = compound: CC1=C(C2=C(C=C1)C(=O)C3=CC=CC=C3N2CCCN)C
In short: as §1

Sequence of UniProt P33121 (P33121 whole entry, looked up): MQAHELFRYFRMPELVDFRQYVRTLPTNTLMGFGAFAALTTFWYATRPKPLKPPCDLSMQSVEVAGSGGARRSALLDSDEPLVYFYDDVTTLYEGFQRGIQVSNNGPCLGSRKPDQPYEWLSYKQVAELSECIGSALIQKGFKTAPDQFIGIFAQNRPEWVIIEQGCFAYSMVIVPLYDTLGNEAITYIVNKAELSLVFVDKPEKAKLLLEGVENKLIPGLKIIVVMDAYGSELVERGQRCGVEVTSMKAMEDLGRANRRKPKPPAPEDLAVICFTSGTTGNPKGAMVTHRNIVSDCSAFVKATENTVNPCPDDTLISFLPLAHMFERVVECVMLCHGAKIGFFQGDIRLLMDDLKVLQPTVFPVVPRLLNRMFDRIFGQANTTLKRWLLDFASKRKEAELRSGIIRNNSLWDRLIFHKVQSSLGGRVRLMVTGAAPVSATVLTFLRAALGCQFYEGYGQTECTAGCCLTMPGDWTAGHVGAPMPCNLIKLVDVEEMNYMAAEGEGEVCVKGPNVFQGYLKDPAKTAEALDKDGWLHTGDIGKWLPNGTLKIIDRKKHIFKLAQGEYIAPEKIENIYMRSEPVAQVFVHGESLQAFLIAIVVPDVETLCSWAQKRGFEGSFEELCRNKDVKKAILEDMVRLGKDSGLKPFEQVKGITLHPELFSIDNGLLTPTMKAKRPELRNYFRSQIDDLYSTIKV
Sequence of UniProt Q66PJ3 (Q66PJ3 whole entry, looked up): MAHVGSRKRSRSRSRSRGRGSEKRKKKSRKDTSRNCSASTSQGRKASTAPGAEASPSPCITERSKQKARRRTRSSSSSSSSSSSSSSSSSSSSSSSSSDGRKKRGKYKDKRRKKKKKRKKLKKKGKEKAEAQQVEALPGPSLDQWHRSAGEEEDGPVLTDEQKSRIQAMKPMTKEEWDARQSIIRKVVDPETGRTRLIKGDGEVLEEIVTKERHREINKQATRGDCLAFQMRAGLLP
Sequence of UniProt Q9BTE6 (Q9BTE6 whole entry, looked up): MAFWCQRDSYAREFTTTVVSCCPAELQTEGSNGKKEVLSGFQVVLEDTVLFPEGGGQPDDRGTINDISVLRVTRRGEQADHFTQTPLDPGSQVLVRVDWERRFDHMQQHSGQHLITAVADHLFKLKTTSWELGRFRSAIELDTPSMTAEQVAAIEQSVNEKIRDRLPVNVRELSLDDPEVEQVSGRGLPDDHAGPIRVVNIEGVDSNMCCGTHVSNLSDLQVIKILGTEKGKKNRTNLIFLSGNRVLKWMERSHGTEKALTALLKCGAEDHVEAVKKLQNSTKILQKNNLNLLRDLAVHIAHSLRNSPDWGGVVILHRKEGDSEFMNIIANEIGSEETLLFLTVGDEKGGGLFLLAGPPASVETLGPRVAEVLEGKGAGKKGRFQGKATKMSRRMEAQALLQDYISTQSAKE
Sequence of UniProt Q06481 (Q06481 whole entry, looked up): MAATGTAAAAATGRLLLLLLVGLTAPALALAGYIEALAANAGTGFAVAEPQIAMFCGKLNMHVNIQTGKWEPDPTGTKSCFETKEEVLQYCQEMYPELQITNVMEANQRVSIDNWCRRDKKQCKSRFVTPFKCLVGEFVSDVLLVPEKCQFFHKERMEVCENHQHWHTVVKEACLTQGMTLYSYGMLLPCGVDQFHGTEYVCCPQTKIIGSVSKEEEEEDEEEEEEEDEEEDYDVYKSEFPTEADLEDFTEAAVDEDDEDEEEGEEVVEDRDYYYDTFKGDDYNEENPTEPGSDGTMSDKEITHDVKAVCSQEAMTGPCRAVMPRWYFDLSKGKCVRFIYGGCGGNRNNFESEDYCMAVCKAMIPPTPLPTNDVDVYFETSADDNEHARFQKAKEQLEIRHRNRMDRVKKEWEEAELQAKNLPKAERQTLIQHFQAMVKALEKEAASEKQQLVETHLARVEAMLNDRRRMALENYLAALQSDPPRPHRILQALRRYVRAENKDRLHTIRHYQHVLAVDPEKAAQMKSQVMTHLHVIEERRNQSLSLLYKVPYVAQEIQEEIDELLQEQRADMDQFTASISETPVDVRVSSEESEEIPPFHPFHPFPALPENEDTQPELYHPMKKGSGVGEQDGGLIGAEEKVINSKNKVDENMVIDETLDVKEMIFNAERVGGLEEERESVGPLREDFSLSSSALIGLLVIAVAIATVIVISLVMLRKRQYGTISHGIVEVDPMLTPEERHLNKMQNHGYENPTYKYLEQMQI
Sequence of UniProt O14965 (O14965 whole entry, looked up): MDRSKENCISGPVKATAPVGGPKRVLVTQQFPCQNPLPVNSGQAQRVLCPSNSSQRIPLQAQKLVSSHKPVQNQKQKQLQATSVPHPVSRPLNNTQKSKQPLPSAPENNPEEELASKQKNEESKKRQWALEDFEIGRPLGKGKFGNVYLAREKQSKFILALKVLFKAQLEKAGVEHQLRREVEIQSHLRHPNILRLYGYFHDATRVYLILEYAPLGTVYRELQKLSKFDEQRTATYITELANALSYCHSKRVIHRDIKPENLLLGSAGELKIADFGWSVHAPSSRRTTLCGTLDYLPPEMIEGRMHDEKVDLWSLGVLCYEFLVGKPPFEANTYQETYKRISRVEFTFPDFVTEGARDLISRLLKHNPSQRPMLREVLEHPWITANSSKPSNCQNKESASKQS
Sequence of UniProt P35611 (P35611 whole entry, looked up): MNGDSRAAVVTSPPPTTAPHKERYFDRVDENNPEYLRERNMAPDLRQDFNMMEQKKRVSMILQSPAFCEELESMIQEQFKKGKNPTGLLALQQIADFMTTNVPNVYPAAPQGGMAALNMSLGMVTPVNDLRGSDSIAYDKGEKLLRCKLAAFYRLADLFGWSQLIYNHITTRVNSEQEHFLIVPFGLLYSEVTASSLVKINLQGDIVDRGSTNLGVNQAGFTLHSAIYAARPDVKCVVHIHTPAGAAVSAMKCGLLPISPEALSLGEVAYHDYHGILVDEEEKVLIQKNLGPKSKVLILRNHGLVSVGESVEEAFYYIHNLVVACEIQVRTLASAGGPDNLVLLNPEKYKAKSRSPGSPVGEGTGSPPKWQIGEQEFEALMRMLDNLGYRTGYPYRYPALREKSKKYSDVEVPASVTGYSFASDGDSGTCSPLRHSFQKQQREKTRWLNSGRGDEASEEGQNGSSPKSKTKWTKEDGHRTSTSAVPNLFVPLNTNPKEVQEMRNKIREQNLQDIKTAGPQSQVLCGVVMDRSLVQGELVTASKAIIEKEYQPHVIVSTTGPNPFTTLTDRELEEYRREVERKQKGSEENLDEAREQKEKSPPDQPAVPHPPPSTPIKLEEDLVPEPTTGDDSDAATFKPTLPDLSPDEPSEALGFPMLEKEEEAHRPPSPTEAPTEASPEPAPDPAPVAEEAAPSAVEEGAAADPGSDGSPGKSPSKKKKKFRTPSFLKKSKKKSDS
Sequence of UniProt Q2TAA5 (Q2TAA5 whole entry, looked up): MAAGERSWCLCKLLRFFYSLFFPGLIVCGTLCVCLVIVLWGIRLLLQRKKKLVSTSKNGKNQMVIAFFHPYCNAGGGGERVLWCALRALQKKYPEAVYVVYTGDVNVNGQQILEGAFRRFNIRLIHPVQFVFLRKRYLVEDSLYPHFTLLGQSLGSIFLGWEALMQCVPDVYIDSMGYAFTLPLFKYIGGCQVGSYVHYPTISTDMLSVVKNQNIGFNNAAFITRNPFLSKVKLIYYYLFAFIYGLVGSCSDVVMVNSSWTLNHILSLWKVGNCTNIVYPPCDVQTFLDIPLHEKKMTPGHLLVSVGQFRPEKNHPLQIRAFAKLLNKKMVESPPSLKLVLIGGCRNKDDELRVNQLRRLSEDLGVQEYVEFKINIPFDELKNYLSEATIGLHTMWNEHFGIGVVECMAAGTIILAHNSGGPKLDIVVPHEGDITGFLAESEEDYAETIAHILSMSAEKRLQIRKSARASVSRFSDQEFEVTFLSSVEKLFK
Sequence of UniProt Q93084 (Q93084 whole entry, looked up): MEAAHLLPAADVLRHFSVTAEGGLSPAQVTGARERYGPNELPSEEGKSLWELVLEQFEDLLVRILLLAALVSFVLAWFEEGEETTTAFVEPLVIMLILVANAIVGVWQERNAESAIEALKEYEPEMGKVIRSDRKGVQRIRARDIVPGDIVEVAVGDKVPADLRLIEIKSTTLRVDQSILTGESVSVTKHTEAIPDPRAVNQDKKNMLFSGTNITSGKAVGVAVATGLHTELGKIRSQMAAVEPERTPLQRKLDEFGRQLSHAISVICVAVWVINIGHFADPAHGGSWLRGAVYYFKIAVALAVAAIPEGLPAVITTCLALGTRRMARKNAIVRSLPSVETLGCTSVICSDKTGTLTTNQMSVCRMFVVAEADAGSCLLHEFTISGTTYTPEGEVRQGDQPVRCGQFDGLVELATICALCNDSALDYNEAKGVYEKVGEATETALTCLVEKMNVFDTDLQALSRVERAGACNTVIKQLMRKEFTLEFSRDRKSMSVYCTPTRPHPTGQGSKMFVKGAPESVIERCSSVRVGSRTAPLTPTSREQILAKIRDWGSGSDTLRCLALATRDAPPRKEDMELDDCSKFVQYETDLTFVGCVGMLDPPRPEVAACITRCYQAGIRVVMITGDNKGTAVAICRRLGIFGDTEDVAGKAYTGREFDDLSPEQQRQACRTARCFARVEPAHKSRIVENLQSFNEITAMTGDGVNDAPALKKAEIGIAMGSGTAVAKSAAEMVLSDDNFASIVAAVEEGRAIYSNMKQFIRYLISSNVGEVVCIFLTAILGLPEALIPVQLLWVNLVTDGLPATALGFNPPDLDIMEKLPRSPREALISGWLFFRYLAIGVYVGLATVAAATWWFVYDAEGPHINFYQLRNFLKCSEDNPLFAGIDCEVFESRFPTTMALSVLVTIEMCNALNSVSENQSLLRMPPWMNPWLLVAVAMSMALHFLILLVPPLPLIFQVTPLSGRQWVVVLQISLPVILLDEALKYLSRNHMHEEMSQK

Target	log2 fold change [1]	log2 fold change [2]	log2 fold change [3]	log2 fold change [4]	log2 fold change [5]	log2 fold change [6]	log2 fold change [7]	log2 fold change [8]	log2 fold change [9]	log2 fold change [10]	log2 fold change [11]	log2 fold change [12]	log2 fold change [13]	log2 fold change [14]	log2 fold change [15]	log2 fold change [16]	log2 fold change [17]	log2 fold change [18]	log2 fold change [19]	log2 fold change [20]
AARSD1 isoform 3 (UniProt Q9BTE6)	0.05	-0.736 (active)	0.113	-0.014	-0.027	0.008	-0.015	0.053	-0.006	-0.086	0.002	-0.074	0.029	-0.038	-0.017	-0.177	0.069	-0.01	-0.027	-0.126
AP2M1 (UniProt Q96CW1)	-0.067	0.006	-0.012	0.017	0.005	-0.016	0.036	-0.26 (active)	-0.367 (active)	-0.01	-0.049	0.043	-0.043	0.036	0.022	0.045	0.011	0.026	0.011	0.079
ATF7 isoform 6 (UniProt P17544)	-0.011	-0.148	-0.043	0.021	0.032	-0.055	0.08	0.085	-0.004	-0.117	-0.031	0.199	0.183	0.089	-0.042	0.138	-0.14	0.019	-0.082	0.22
AFG1L (UniProt Q8WV93)	0.053	0	0.076	-0.083	0.065	0.041	-0.204	-0.042	0.058	-0.004	0.014	-0.016	-0.135	-0.134	-0.091	-0.385 (active)	0.146	0.023	0.057	-0.056
ATR (UniProt Q13535)	0.014	-0.011	-0.039	0.018	0.02	0.02	-0.017	0.086	-0.029	0.046	0.093	0.031	0.021	-0.03	-0.077	0.046	0.037	0.101	0.002	0.109
ALG11 (UniProt Q2TAA5)	-0.015	0.042	0.075	0.013	0.074	0.054	0.009	-0.048	-0.045	-0.014	0.003	0.09	0.053	-0.014	-0.112	0.037	-0.064	0.032	0.002	0.23 (active)
APLP2 (UniProt Q06481)	0.003	0.009	-0.023	-0.034	0.023	0.004	0.044	-0.03	-0.047	-0.002	-0.073	-0.005	-0.004	0.086	0.133	0.167	0.062	0	-0.017	-0.225
ATP13A3 (UniProt Q9H7F0)	0.043	-0.046	0.05	0.018	0.016	0.038	-0.006	-0.028	0.017	0.049	0.043	-0.005	0.004	-0.032	-0.136	-0.199	0.073	-0.007	0.042	-0.035
ANAPC2 (UniProt Q9UJX6)	-0.028	0.064	-0.002	0.018	0.002	0.144	-0.029	0.022	-0.033	-0.022	0.018	-0.045	0.005	0.011	-0.025	-0.083	0.055	0.078	-0.044	-0.051
ACSL1 (UniProt P33121)	-0.015	0.067	0.017	0.03	0.005	0.018	0.057	0.016	-0.021	0.002	-0.004	0.017	-0.037	-0.018	0.01	-0.243 (active)	-0.057	0.008	0.058	0.03
ARL6IP4 (UniProt Q66PJ3)	0.041	0.06	-0.085	-0.01	-0.08	0	-0.12	0.117	0.003	0.039	0.049	0.026	0.018	0.01	0	0.075	0.021	-0.03	0.064	0.049
ADD1 isoform 3 (UniProt P35611)	0.041	0.018	-0.013	-0.022	0.071	0.004	-0.08	-0.018	-0.018	0.023	0.048	0.011	-0.274 (active)	-0.068	-0.008	0.038	-0.003	-0.001	-0.004	0.008
ATP2A3 isoform 2 (UniProt Q93084)	-0.002	-0.002	0.053	-0.002	-0.014	0.014	-0.003	-0.04	-0.025	0.059	0.038	-0.013	0.001	-0.023	0.018	-0.295 (active)	-0.044	0.005	0.012	-0.009
AURKA (UniProt O14965)	0.181	0.018	-0.055	-0.061	-0.08	-0.028	0.028	0.462	0.707 (active)	-0.313	-0.05	0.193	0.914 (active)	0.062	-0.056	-0.128	0.16	0.033	0.001	0.059
ABHD17A isoform 2 (UniProt Q96GS6)	0	-0.011	-0.028	0.223	0.035	0.042	0.017	0.008	-0.068	0.11	0.076	0.001	-0.042	-0.034	-0.078	-0.126	0.062	0.079	-0.042	0.077
ATP1A1 (UniProt P05023)	0.003	0.02	0.017	-0.012	-0.036	0.012	-0.017	-0.032	-0.015	0.057	0.071	0.03	0.007	-0.029	-0.006	0.182	-0.002	-0.006	0.001	0.009
